# In PubChem BioAssay (NCI):
# Compounds without any hit were thinned out: in the full panel of roughly 83,000, 20% have a hit.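 Compound tested at a single concentration for 48 hours in 96-well plates; a percent growth value below 10 was scored as active.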 A number with no mark means an inactive call. Active and inactive are the calls of the source.
# System: HL-60(TB) leukemia
# Experiment: NCI-60 one-dose screen, 48 h (100 = growth as untreated, 0 = no growth, -100 = all killed)
# Conditions: 10 µM unless noted
row,SMILES,growth
1,Cc1ccc2cnc(N)c(C#Cc3cc(C(=O)Nc4ccc(CN5CCN(C)CC5)c(C(F)(F)F)c4)cnc3C)c2c1,30%
2,CCN1C(=O)N(CC)C2C1NC(=S)N2/N=C/C=C/c1ccccc1 (stereo unspecified),-39.2% (active)
3,Cc1cc(O)c(=O)cc2c1C[C@H]1CC(C)(C)/C=C/C[C@]3(C)Oc4cc(=O)c(O)cc(C)c4C[C@H]3C[C@H](O)[C@@]1(C)O2,-19.8% (active)
4,CCc1cccc(Sc2cc(C(=O)N3Cc4ccc(OCCN(C)C)cc4C3)ccc2O)c1,50.3%
5,O=C1c2ccc3c4c(ccc(c24)C(=O)N1CCNCc1ccccc1)C(=O)N(CCNCc1ccccc1)C3=O,-34.6% (active)
6,C=CC(=O)Nc1ccc(Nc2nccc(-c3ccc(N4CCCC4)c(C#N)c3)n2)cc1,-71.8% (active)
7,COc1cc(/C=C/C(=O)c2ccc(F)cc2)ccc1OCCCCOc1cc2c(cc1OC)C(=O)N1CCCC1C=N2 (stereo unspecified),-32.6% (active)
8,O=c1[nH]c(CN2CCN(c3ccccc3)CC2)nc2c(Br)cc(Br)cc12,99.2%
9,CCOC(=O)C(CCN(C)C)c1ccccc1 (stereo unspecified),88.8%
10,COc1cc(Nc2ncccc2C(=O)Nc2nc3ccc(F)cc3s2)cc(OC)c1OC,136%
11,O=C1C(Cl)=C(NCCCN(CCCNC2=C(Cl)C(=O)c3ccccc3C2=O)C2=C(Cl)C(=O)c3ccccc3C2=O)C(=O)c2ccccc21,37.6%
12,CCCCCCCCCCCCCCCC1=NCCN1,-15.6% (active)
13,N#Cc1c(Nc2ccc(N3CCOCC3)cc2)nc(SCC(=O)c2ccc(Br)cc2)nc1-c1ccccc1,86.2%
14,CC(CN(C)C)Oc1ccccc1NC1=C(Cl)C(=O)C(Nc2ccccc2OC(C)CN(C)C)=C(Cl)C1=O (stereo unspecified),-41.8% (active)
15,O=C(Nc1ccncc1)C(=O)c1cn(S(=O)(=O)c2ccc(F)cc2)c2ccccc12,0.498% (active)
16,Cc1ccc2[nH]c(=S)n(-c3ccc(S(=O)(=O)Nc4ccc(Cl)nn4)cc3)c(=O)c2c1,100%
17,Cc1cc(=O)oc2cc(Oc3nc(-c4cccs4)cn4c(-c5cccs5)cnc34)ccc12,77.6%
18,O=S(O)c1cc(Cl)cc(Cl)c1OCc1ccccc1,109%

row,SMILES,growth
1,COc1ccc(/C=C/C(=O)c2c(C)nc3ccccc3c2/C=C/c2ccccc2)cc1O,49.1%
2,CCC(=O)OC1CCC2C3CCC(=O)OC3C(C)(CCC(=O)O)CC12C (stereo unspecified),-23.2% (active)
3,COc1cc(NC(=O)c2cncnc2Nc2ccc3c(ccn3Cc3ccccn3)c2)cc(OC)c1,4.49% (active)
4,COc1ccc2oc(=O)cc(CN3C(=O)S/C(=C\c4ccc(Cl)cc4)C3=O)c2c1,89.5%
5,CC1Cc2c(Cl)ncnc2N(C)c2ccccc21 (stereo unspecified),11.8%
6,O=c1oc2ccc(Br)cc2c(=O)n1-c1ccc(F)cc1F,-1.95% (active)
7,COc1ccccc1CNCCCN1C(=O)c2ccc3c4c(ccc(c24)C1=O)C(=O)N(CCCOCCCCOCCCN)C3=O,-50.2% (active)
8,Cc1c(Cl)cccc1NC(=O)CCCl,73.6%
9,COC(=O)[C@H](Cc1cn(C)cn1)NC(=O)[C@@H](NC(=O)Nc1cc(C(F)(F)F)cc(C(F)(F)F)c1)C(C)C,-73.5% [100 µM] (active)
10,Clc1ccc2c(NCCCCNc3nc(N4CCCCC4)nc4ccccc34)ccnc2c1,-69% (active)
11,COc1ccc(CCN=Cc2ccc(Cl)cc2)cc1OC,86.6%
12,CC(C)NS(=O)(=O)c1cccc(-c2ccc3c(=O)n(CCCN)c4c(c3c2)C(=O)c2ccccc2-4)c1,125%
13,COC(=O)c1nc(-c2ccccc2)oc1S(=O)(=O)N1CCC(C(N)=O)CC1,-33.2% (active)
14,CCN1CCN(Cc2ccc(NC(=O)Nc3nc(-c4cc(OC)c(OC)c(OC)c4)cs3)cc2C(F)(F)F)CC1,8.19% (active)
15,COc1cccc(CNC(=O)c2cccc(C3CC(=O)c4c(cc(OC)c(OC)c4OC)O3)c2)c1 (stereo unspecified),43.9%
16,OC(COc1ccccc1)CN1CCN(c2ccc(Cl)cc2)CC1 (stereo unspecified),83.3%
17,COc1ccc(-c2nc(SCC(=O)Nc3ccc(C(C)=O)cc3)[nH]c(=O)c2C#N)cc1,88.2%
18,COc1ccc(Cn2c(Br)c3c(c2-c2cc(OC)c(OC)c(OC)c2)CCc2sc(NC(=O)c4ccc(OC)cc4)nc2-3)cc1,56.4%
